Source: PubChem
A selection: hits, their analogues and other compounds. The true share with any hit is near 3.4%.
PK Bst = modulators of Bacillus stearothermophilus pyruvate kinase | Potency, µM | 1.2% of 51,000 active | AID 361 | purified pyruvate kinase, luminescence ATP production; ribose 5-phosphate activator present at AC10; in the data active means potency below about 11 µM; inconclusive means mostly about 12 µM to 25 µM;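 the screen sought inhibitors and activators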;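 further: scaled between full activation by ribose 5 phosphate and full inhibition by luteolin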
GBA activity = human lysosomal glucosylceramidase modulation | P04062 | purified enzyme, resorufin glucoside fluorescence (screen aimed at inhibitors), 20 min | Potency, µM | 1.1% of 48,000 active; in the data active means potency below about 15 µM; inconclusive means mostly about 16 µM to 33 µM;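 further: the screen sought inhibitors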
Target sequence (P04062 whole entry, looked up): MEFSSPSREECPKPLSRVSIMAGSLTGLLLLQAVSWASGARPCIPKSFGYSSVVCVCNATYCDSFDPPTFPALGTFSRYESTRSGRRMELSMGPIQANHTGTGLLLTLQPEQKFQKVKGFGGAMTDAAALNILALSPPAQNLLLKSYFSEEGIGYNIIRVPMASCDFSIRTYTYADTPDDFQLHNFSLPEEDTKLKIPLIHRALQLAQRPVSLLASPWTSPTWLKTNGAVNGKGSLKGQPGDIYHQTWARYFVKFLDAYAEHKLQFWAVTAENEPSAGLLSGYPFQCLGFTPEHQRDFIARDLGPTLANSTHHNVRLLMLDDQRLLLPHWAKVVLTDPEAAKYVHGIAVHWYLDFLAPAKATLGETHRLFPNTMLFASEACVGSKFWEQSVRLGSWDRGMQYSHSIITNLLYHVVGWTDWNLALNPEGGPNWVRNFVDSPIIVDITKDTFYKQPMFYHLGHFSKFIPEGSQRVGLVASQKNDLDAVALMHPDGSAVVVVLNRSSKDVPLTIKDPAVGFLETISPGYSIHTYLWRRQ
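Wild-type enzyme at 0.2 nM final in 50mM citric acid/KH2PO4, 10mM sodium taurocholate, 0.01% tween-20, pH 5.9, with resorufin beta-D-glucopyranoside at 30 uM final. Compounds titrated, 20 min at RT, red fluorescence read; AC50 from titration.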
Luciferase inh = firefly luciferase inhibition. P08659. purified firefly luciferase, luminescence, 8 min. Potency, µM (top dose mostly 57.1 µM), for inactives: at the highest dose activity change, negative = inhibition, actives largely listed as inhibitors. 2.2% of 72,000 active; active means well fitted inhibition curve with a large enough effect; inconclusive means small, poorly fitted or top-dose-only effect; further: on the % scale 0 is the no-effect control and ±100 the full control effect; nearly all actives have a fitted effect of over 40% in size
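Luminescence read-out after 8 min at room temperature; enzyme reaction used luciferin plus 10 uM ATP (linear range) in imidazole buffer pH 7.2 with KCl, MgCl2, Tween 20 and BSA. Each sample was run as a titration.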
* hit, by the source's call; i = inactive; u = inconclusive; x = not tested or not shown; [ ] = another dose, or the depositor's remark. Potency means the concentration at half of the fitted maximal effect.

SMILES	PK Bst	GBA activity	Luciferase inh
COc1ccc(CNc2ccnc(-c3ccc(N(C)C)cc3)n2)c(OC)c1	x	x	-4%[2.29 µM]
CN1CCN(c2ncc3nc(-c4cccs4)c(=O)n(Cc4ccc(F)cc4)c3n2)CC1	x	x	-1%[11.4 µM]
Cn1c(=O)c2c(nc(NCCNc3nc4c(c(=O)n(C)c(=O)n4C)n3C)n2C)n(C)c1=O	x	x	3%[11.4 µM]
COc1cc(NC(=O)c2csc3c2CCCC3)ncn1	>57	>77	13µM*
COc1ccc(Nc2ccnc3ccccc23)cc1	i	u	-5%
CN1CCN(c2ccnc(-c3ccccc3C(F)(F)F)n2)CC1	x	x	1%[2.29 µM]
COc1ccc(-c2nc3cnc(N(C)C)nc3n(CCc3ccccc3)c2=O)cc1	x	x	1%[11.4 µM]
Nc1nc(N)nc(CCCc2nc(N)nc(N)n2)n1	x	x	2%[11.4 µM]
C[C@@H]1O[C@@H](O)[C@@H](O)[C@H](O)[C@H]1O	x	x	1%[11.4 µM]
COC(=O)c1ccc(NC(=O)C2CCN(S(C)(=O)=O)CC2)cc1	>57	>77	5%
COc1ccc(Cl)cc1N=Nc1ncc[nH]1	x	x	0%
CCOc1ccc(-c2cc(CCCC(=O)NCCCOC)no2)cc1	x	>77	16µM*
CCOC(=O)c1c(C)[nH]c(C(=O)COC(=O)c2ccc(F)c(S(=O)(=O)N3CCOCC3)c2)c1C	>57	>77	2%
COc1cccc(-n2nnc3c(=O)n(Cc4c(F)cccc4Cl)cnc32)c1	x	>77	3%
COc1ccc(-c2cc3nc4n(c(=O)c3s2)CCOC4)cc1	6.7*	x	2µM*
COc1ccc(S(=O)(=O)N2CCCC(C(=O)Nc3cccnc3)C2)cc1Cl (configuration not stated)	>57	u	2%
Cc1csc(NC(=O)c2ccccc2O)n1	x	>77	25µM*
COc1ccccc1Nc1nc(N)nc(CN2CCN(c3ccccc3F)CC2)n1	>57	2.4*	0%
O=C(COc1ccc(Cl)cc1)Nc1ccc(Cl)cn1	i	x	-23%
COc1ccc(NC(=O)C2CSC3c4ccccc4C(=O)N23)cc1 (configuration not stated)	11*	x	0%[25.5 µM]
COc1cccc(NC(=O)c2ccco2)c1	x	x	-14%
COc1ccc(-n2c(=O)c(-c3cccs3)nc3cnc(N4CCN(C)CC4)nc32)cc1	x	x	1%[11.4 µM]
COc1ccc(N2CCN(Cc3cc(=O)oc4c3ccc3ccccc34)CC2)cc1	>57	3.3*	3%
COCC(=O)N1CCC2(CC1)CN(c1cccc(-c3ccccc3)c1)C2	x	x	-2%[11.4 µM]
CCOC(=O)c1ccc2nc(NC(NC(C)=O)(C(=O)OC)C(F)(F)F)sc2c1 (configuration not stated)	>26	x	-2%[25.5 µM]
SMILES	PK Bst	GBA activity	Luciferase inh
O=C(CN1CCCC1)Nc1ccc(NC(=O)Nc2ccccc2Cl)cc1	>57	13*	-27%
O=C(NCCCO)c1ccc2[nH]c3ccccc3c2c1	i	>77	-27%
CCC(=O)Nc1cccc(-c2nnc(SCC(=O)c3ccccc3)n2C)c1	x	x	16µM*
COc1ccc(NC(=O)CS(=O)CC(=O)Nc2cc(Cl)ccc2OC)cc1 (configuration not stated)	>57	x	3%
CN(C(=O)c1ccco1)c1nnc(C23CC4CC(CC(C4)C2)C3)s1	x	x	20µM*
COCCn1c(=O)c(CCc2ccccc2)nc2cnc(N(C)C)nc21	x	x	0%[11.4 µM]
Fc1ccc(C(c2ccc(F)cc2)N2CCN(C/C=C\c3ccccc3)CC2)cc1	x	x	0%
Cc1cnc(CNc2nc(-c3ccoc3)nc3ccccc23)cn1	x	x	-3%[2.29 µM]
C/C(CCN1CCc2nc(-c3ccccc3)c(-c3ccccc3)cc2C1)=N\O[C@@H](C)CN1CCCCc2nc(C)c(C)cc21	x	x	1%[11.4 µM]
Cc1nc2cnc(N3CCN(C)CC3)nc2n(CCc2ccccc2)c1=O	x	x	1%[11.4 µM]
CC(C)(C)n1ncc2c(=O)n(CC(=O)Nc3ccc(Cl)cc3)cnc21	>57	>77	-1%
COc1ccc([C@@H]2CC(=O)c3c(O)cc(O[C@@H]4O[C@@H](CO[C@@H]5O[C@@H](C)[C@@H](O)[C@@H](O)[C@H]5O)[C@@H](O)[C@@H](O)[C@H]4O)cc3O2)cc1O	x	x	1%[11.4 µM]
Cc1ccccc1-c1nc(NCCN2CCOCC2)c2ccccc2n1	x	x	-1%[2.29 µM]
CN1CCN(c2ncc3nc(-c4ccccc4)c(=O)n(Cc4ccc(F)cc4)c3n2)CC1	x	x	1%[11.4 µM]
COc1ccc(O)c(-c2cc(-c3cccs3)[nH]n2)c1	u	>77	16µM*
O=C1C[C@@H](O)[C@@H](O)[C@H]2[C@@H]3C(=O)N(c4cccc(Oc5ccccc5)c4)C(=O)[C@@H]3CC[C@H]12	x	x	0%[11.4 µM]
COc1cccc(-c2cc(C(F)(F)F)n3nc(N)nc3n2)c1	>57	>77	2%
CCOC(=O)c1sc(-c2ccc(OC)cc2)cc1N	i	>77	13µM*
CCCC(=O)N1CCN(c2ccc(NC(=O)c3cc4ccccc4o3)cc2Cl)CC1	>57	4.2*	-10%
CCOC(=O)c1sc(-c2ccccc2)cc1N	i	>77	u
CC(C)(C)c1ccc(-c2conc2N)cc1	u	>77	10µM*
O=S(=O)(c1ccc(Br)cc1)N1CCN(S(=O)(=O)c2ccc(Br)cc2)CC1	x	x	3%[11.4 µM]
O=C(Nc1ccc(N2CCN(C(=O)c3ccccc3)CC2)c(Cl)c1)c1ccco1	x	x	1%
Cc1cc(C2N=C(N)Nc3nc4ccccc4n32)c(C)n1-c1ccccc1Cl (configuration not stated)	>57	13*	2%
O=C(NCCCNCCCNC(=O)c1ccccn1)c1ccccn1	>57	>77	-2%
SMILES	PK Bst	GBA activity	Luciferase inh
COc1ccc(Cc2nnc(SCC(=O)Nc3ncc(C)s3)o2)cc1	>57	>77	0%
O=C1CC(c2ccco2)Sc2nc3ccccc3n21 (configuration not stated)	x	x	-17%
CCOC(=O)Cc1csc(NC(=O)c2csc3c2CCCC3)n1	i	>77	16µM*
COC(=O)c1ccc(C(=O)OC)c(NC(=O)c2cc3ccccc3o2)c1	>11	x	0%[25.5 µM]
CC[C@@H]1OC(=O)[C@@H](C)[C@H](O[C@@H]2C[C@@](C)(OC)[C@@H](O)[C@H](C)O2)[C@H](C)[C@H](O[C@@H]2O[C@@H](C)C[C@@H](N(C)C)[C@H]2O)[C@@](C)(O)C[C@H](C)C(=O)[C@@H](C)[C@H](O)[C@@]1(C)O	x	x	0%[11.4 µM]
CCNc1ncc2ncc(=O)n(Cc3ccc(F)cc3)c2n1	x	x	-2%[11.4 µM]
Cc1ccc(-c2ccc(SCC(=O)Nc3nonc3C)nn2)cc1	x	>77	7.9µM*
CC(C)Cc1cc(C(=O)Nc2sc3c(c2C#N)CCCC3)no1	x	x	1%
O=C(Nc1cccnc1)Nc1ccc2c(c1)OCO2	x	u	16µM*
C=CCOc1ccccc1CNCc1cccnc1	>57	u	2%
COc1ccccc1CNc1ncncc1-c1ccccc1C	x	x	0%[2.29 µM]
CN(c1cccc(NC(=O)Nc2cccc(Cl)c2)c1)S(C)(=O)=O	u	>77	10µM*
CC(=O)Nc1nc(COc2ccccc2)cs1	x	>77	-17%
O=C(COC(=O)c1cccs1)c1ccc2c(c1)OCCO2	0.29*	>77	0.32µM*
CC(C)(C)n1ncc2c(=O)n(CC(=O)NCc3ccccc3)cnc21	x	>77	20µM*
CNc1ncncc1-c1ccccc1C(F)(F)F	x	x	-1%[2.29 µM]
CN[C@@H]1[C@H](O)[C@H](NC)[C@@H]2O[C@]3(O)C(=O)C[C@@H](C)O[C@H]3O[C@@H]2[C@H]1O	x	x	-2%[11.4 µM]
